Compound activity (PubChem BioAssay)
DT40 TDP1 no CPT: qHTS for Inhibitors of human tyrosyl-DNA phosphodiesterase 1 (TDP1): qHTS in cells in absence of CPT. DT40 Tdp1-/- hTDP1 cells, no CPT, ATP luminescence, 48 h. Potency, µM (doses to about 46.2 µM), inactives show top-dose activity change, negative = growth inhibition, actives largely listed as inhibitors. hit rate 15% among 420,000; further: potency means the concentration at half of the fitted maximal effect; on the % scale 0 is the no-effect control and ±100 the full control effect; nearly all actives have a fitted effect of over 55% in size
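Camptothecin absent (DMSO only). Human TDP1-complemented DT40 knockout cells, 400 cells/well, 37 °C for minimum 48 hr; ATP measured via CellTiter-Glo, 30 min dark incubation, luminescence.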
SW480 rereplic: DNA re-replication induction in SW480 cells. SW480 DNA re-replication, Hoechst DNA content imaging, 48 h. Potency, µM (highest dose often 46.1 µM), inactives show at the top dose re-replication activation, most hits filed as activators. hit rate 1.8% among 340,000. AID 624297; further: potency means the concentration at half of the fitted maximal effect; % of control where 0% means no effect; nearly all actives have a fitted effect of over 55% in size
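DNA re-replication was detected as more nuclei of elevated Hoechst intensity after 48 hr exposure to compound (23 nL pinned per well of 250 cells).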
MCF10A rerep: induces DNA re-replication in MCF 10a normal breast cells. hit rate 2.9% among 350,000. MCF 10A DNA re-replication, Hoechst nuclear intensity, 48 h. AID 624296. Potency, µM (top dose mostly 46.1 µM), for the others: at the top dose activity, positive = re-replication, most hits filed as activators; further: potency means the concentration at half of the fitted maximal effect; % of control where 0% means no effect; nearly all actives have a fitted effect of over 50% in size
IL1B secr inh: inflammasome signaling inhibition, IL-1 beta readout; THP-1 LPS/ATP IL-1B secretion, AlphaLISA, 16 h; hits give low values; activity change, % at 57.5 µM; hit rate 4.7% among 360,000; in the data active means activity change below about -50%; inconclusive means mostly about -30% to -49%; further: on the % scale 0 is the no-effect control and ±100 the full control effect
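Secreted IL-1B measured by AlphaLISA bead assay after 16 h compound exposure of THP-1 cells; compounds (final up to 57.5 uM) added 1 h before LPS (250 ng/mL) and ATP (1.25 mM) stimulation; lower signal means less secretion.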
Chronic BCR inh: chronic active BCR signaling inhibition | ABC-DLBCL IkBa-CBG/CBR reporter, luminescence ratio, 4 h | Potency, µM (series often up to 46.1 µM), inactives show at the highest dose activity change, negative = inhibition, actives largely listed as inhibitors | hit rate 0.05% among 340,000 | AID 493014; active means well fitted inhibition curve with a large enough effect in the signal ratio, with a control signal flat, not every such curve was filed as active; inconclusive means small, poorly fitted or top-dose-only effect, or effect the other way, or a change in a side signal; the % refers to the signal ratio;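 further: potency means the concentration at half of the fitted maximal effect; plate controls were basal doxycycline-induced cells for no effect and cells given 10 µM MG132 for full effect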
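Cell line TMD8 (human ABC DLBCL), stably expressing tet-inducible CBG68-IkBa fusion and CBR; IMDM/0.5% FBS; cpd up to 46 uM; dox induction, 4 h, 37C/5% CO2; dual luminescence; green/red ratio; MG132 control.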
DT40 TDP1 CPT: growth inhibition of DT40 Tdp1-/-;hTDP1 cells with camptothecin (screen for TDP1 inhibitors); chicken DT40 Tdp1-/-;hTDP1 cells + 20 nM CPT, ATP luminescence, 48 h; Potency, µM (top dose mostly 46.2 µM), for inactives: at the top dose activity change, negative = growth inhibition, usual class: inhibitors; hit rate 12% among 420,000; further: potency means the concentration at half of the fitted maximal effect; on the % scale 0 is the no-effect control and ±100 the full control effect; nearly all actives have a fitted effect of over 55% in size
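Cell growth measured by CellTiter-Glo luminescence after a minimum 48 h, 37 C compound exposure with 20 nM CPT in Tdp1-knockout DT40 cells stably expressing hTDP1, seeded 400/well; qHTS titration format.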
* hit, by the source's call; [ ] = dose if it differs, or a comment. Most compounds without a hit are left out; they make up all but 19% or so of the library. Unless noted, the call rests on the fitted dose curve; in most records, active means well fitted curve in the direction sought with a large enough effect; inconclusive means small, poorly fitted or top-dose-only effect, or another doubt; inactive means no such curve, though single readings can be large; an effect the other way counts as inactive or inconclusive.

COC(=O)c1ccc2c(=O)n(CCCCCC(=O)NC(C)C)c(=O)[nH]c2c1 was read as DT40 TDP1 no CPT 21µM*, SW480 rereplic 4%, MCF10A rerep inconclusive, IL1B secr inh 6, Chronic BCR inh inconclusive and DT40 TDP1 CPT inconclusive.
COc1ccc2oc(C(=O)NCc3ccccc3CN3CCCC3)c(C)c2c1 was read as DT40 TDP1 no CPT inconclusive, SW480 rereplic -4%, MCF10A rerep 12%, IL1B secr inh -22, Chronic BCR inh -2% and DT40 TDP1 CPT 21µM*.
Screening Cc1ccc(C)n1-c1nnc(N2CCCC(C(=O)NCc3ccc(Cl)cc3)C2)s1 (configuration not stated) returned DT40 TDP1 no CPT 9.2µM* and DT40 TDP1 CPT inconclusive.
`CCC(CC)C(=O)N(C)c1c(C)nc2c(OCCC3CCCCC3)cccn12` gave DT40 TDP1 no CPT 5.2µM*, IL1B secr inh inconclusive and DT40 TDP1 CPT 7.3µM*.
Screening CN(C)c1ccc(CC(=O)N2CCCCC2c2cc(C(=O)Nc3cccc4c3CCCC4)no2)cc1 (configuration not stated) returned DT40 TDP1 no CPT inconclusive, IL1B secr inh -16 and DT40 TDP1 CPT 26µM*.
Screening Cc1cccc(C)c1NC(=O)CN(CC(=O)O)CC(=O)O returned DT40 TDP1 no CPT -3%, SW480 rereplic -6%, MCF10A rerep 1% and DT40 TDP1 CPT -6%.
Screening COc1ccccc1CNC(=O)CN1C(=O)NC2(CCCC2)C1=O returned DT40 TDP1 no CPT 17%, SW480 rereplic -49%, MCF10A rerep -1%, IL1B secr inh 0, Chronic BCR inh inconclusive and DT40 TDP1 CPT 24%.
Screening O=C(NCC1CCCN(C(=O)c2cscn2)C1)c1ccc(-c2ccccc2)cc1 (configuration not stated) returned DT40 TDP1 no CPT 21µM*, SW480 rereplic 2%, MCF10A rerep 1%, IL1B secr inh inconclusive, Chronic BCR inh inconclusive and DT40 TDP1 CPT -29%.
`COc1ccc(/C=C/C(=O)N2CCN(c3ccccn3)CC2)c(OC)c1OC` gave DT40 TDP1 no CPT inconclusive, SW480 rereplic -30%, MCF10A rerep -6%, IL1B secr inh -17, Chronic BCR inh inconclusive and DT40 TDP1 CPT inconclusive.
O=C(c1cccc(Cl)c1)C1CCCN(C(=O)c2ccc3c(c2)OCO3)C1 (configuration not stated) was read as DT40 TDP1 no CPT inconclusive, SW480 rereplic 2%, MCF10A rerep 12%, IL1B secr inh 10, Chronic BCR inh 0% and DT40 TDP1 CPT inconclusive.
CC(C)NC(=O)N1CC[C@@]2(CCCN(C(=O)c3cc(C(F)(F)F)cc(C(F)(F)F)c3)C2)C1 was read as DT40 TDP1 no CPT -25% and DT40 TDP1 CPT 7%.
Screening O=C(NCC(=O)N1CCN(c2ccccc2)CC1)c1ccc(Cl)cc1 returned DT40 TDP1 no CPT -9%, SW480 rereplic -15%, MCF10A rerep -3%, IL1B secr inh -15, Chronic BCR inh 0% and DT40 TDP1 CPT 6%.
`CC1=CC(C)C(=O)N(C)C(C)=C1` (configuration not stated) gave DT40 TDP1 no CPT 0%, IL1B secr inh 12 and DT40 TDP1 CPT 24%.
`C=C1[C@@H]2CC[C@H](C2)C1(C)C` gave SW480 rereplic -9% and MCF10A rerep -2%.
C=C1[C@H]2O[C@H]2[C@@H](OC(C)=O)[C@@]2(C)[C@@H](OC(C)=O)C[C@@H](OC(C)=O)[C@@](C)(O)[C@@H]2[C@@H](OC(C)=O)[C@@]2(O)[C@@H](C)C(=O)O[C@H]2[C@H]1Cl was read as DT40 TDP1 no CPT -15%, SW480 rereplic -2%[9.22 µM], MCF10A rerep inconclusive, IL1B secr inh 3 and DT40 TDP1 CPT -7%.
`Cc1ccc2c(c1)c(/C=C/c1cc[n+](C)cc1)c(C)n2C` gave DT40 TDP1 no CPT 0.41µM*, SW480 rereplic -1%, MCF10A rerep 25%, IL1B secr inh -63*, Chronic BCR inh 7% and DT40 TDP1 CPT 0.52µM*.
Screening CCC1CCc2nc3sc(C(=O)Nc4ccc(C)cc4C)c(N)c3cc2C1 (configuration not stated) returned DT40 TDP1 no CPT 23µM* and DT40 TDP1 CPT inconclusive.
For C/C(=N/NC(=O)c1cc(C)[nH]n1)c1ccco1 the results were DT40 TDP1 no CPT -22%, SW480 rereplic 0%, MCF10A rerep -1%, IL1B secr inh 3, Chronic BCR inh inconclusive and DT40 TDP1 CPT 3%.
For COc1cc(C(c2sc3nc(C)nn3c2O)N2CCc3ccccc3C2)cc(OC)c1OC (configuration not stated) the results were DT40 TDP1 no CPT 10µM*, SW480 rereplic -4%, MCF10A rerep 13%, IL1B secr inh 16, Chronic BCR inh 3% and DT40 TDP1 CPT 23µM*.
Screening COc1cc(/C=C/C(=O)c2ccc(NS(=O)(=O)c3ccc(C)cc3)cc2)ccc1OC(F)F returned DT40 TDP1 no CPT 18µM*, SW480 rereplic inconclusive, MCF10A rerep 23µM*, IL1B secr inh -93*, Chronic BCR inh inconclusive and DT40 TDP1 CPT inconclusive.
For CC(=O)c1sc(NS(=O)(=O)c2ccc(C)cc2)nc1-c1ccccc1 the results were DT40 TDP1 no CPT -20%, SW480 rereplic -14%, MCF10A rerep inconclusive, IL1B secr inh -7, Chronic BCR inh inconclusive and DT40 TDP1 CPT 2%.
For CCN1CCOC(=O)C1CC(=O)Nc1cc(Cl)ccc1OC (configuration not stated) the results were DT40 TDP1 no CPT 2.6µM* and DT40 TDP1 CPT 4.6µM*.
For CC(=O)N1CCCc2cc(S(=O)(=O)N3CCCC(C(=O)Nc4ccc(C)c(F)c4)C3)ccc21 (configuration not stated) the results were DT40 TDP1 no CPT 21µM* and DT40 TDP1 CPT inconclusive.
For COc1ccc(/C=C/c2nccc3c2[nH]c2ccccc23)cc1 the results were DT40 TDP1 no CPT 11µM* and DT40 TDP1 CPT inconclusive.
Screening CCOc1ccc(Nc2oc(/C=C/c3cccc(OC)c3)nc2C#N)cc1 returned DT40 TDP1 no CPT 23µM* and DT40 TDP1 CPT inconclusive.
